Vaccinia mCherry = qHTS for Stage-Specific Inhibitors of Vaccinia Orthopoxvirus: mCherry Reporter Primary qHTS; 310,000 tested, 0.63% active; Potency, µM (doses to about 36.5 µM), actives largely listed as inhibitors; Vaccinia virus mCherry reporter infection, fluorescence; AID 720579, 2013; calls by dose curve; tested in A549 cells; note: nearly all actives have a fitted effect of over 35% in size
LmPK inh = qHTS Assay for Inhibitors of Leishmania Mexicana Pyruvate Kinase (LmPK). purified LmPK, Kinase-Glo ATP luminescence, 1 h. Potency, µM (titrated, usually from 57.5 µM), hits mostly inhibitors. 290,000 tested, 0.37% active
Target sequence (Q27686 whole entry, looked up): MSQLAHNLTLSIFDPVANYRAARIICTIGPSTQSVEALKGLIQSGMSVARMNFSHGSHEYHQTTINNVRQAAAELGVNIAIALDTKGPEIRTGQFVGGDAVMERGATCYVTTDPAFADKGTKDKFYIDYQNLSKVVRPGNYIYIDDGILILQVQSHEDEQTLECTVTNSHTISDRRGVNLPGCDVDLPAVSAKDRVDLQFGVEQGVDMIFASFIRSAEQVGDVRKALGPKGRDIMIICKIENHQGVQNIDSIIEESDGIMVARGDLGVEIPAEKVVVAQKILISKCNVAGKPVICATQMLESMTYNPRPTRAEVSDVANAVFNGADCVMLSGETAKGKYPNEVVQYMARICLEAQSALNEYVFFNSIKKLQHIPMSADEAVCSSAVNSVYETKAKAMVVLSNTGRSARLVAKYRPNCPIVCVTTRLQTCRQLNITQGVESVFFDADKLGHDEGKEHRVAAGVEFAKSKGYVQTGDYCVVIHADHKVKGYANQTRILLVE
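Screened at intermediate enzyme activity to detect both inhibitors and activators: LmPK at 0.1 nM, with a 0.5 nM enzyme column as activation reference. PEP 0.5 mM, ADP 0.1 mM; ATP detected by luminescence after 1 h.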
VACV Venus inh = qHTS for Stage-Specific Inhibitors of Vaccinia Orthopoxvirus: Venus Reporter Primary qHTS; Vaccinia virus Venus reporter expression, fluorescence; Potency, µM (highest dose often 36.5 µM), usual class: inhibitors; 330,000 tested, 0.46% active; AID 720580, 2013; calls by dose curve; tested in A549 cells; note: nearly all actives have a fitted effect of over 30% in size
HCMV antiviral = qHTS Assay for inhibitors of the human cytomegalovirus (HCMV). HFF cells, HCMV-luciferase reporter, 72 h; hits give low values. activity change, negative = inhibition, % at 57.5 µM. 410,000 tested, 4.5% active. AID 1259415, 2018; in the data active = activity change below about -60%; inconclusive = no clear call, values can overlap the other calls; inactive = above about -39%
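Human foreskin fibroblasts infected with luciferase-reporter HCMV at MOI 1 PFU/cell, compounds at two doses. Luciferase measured 72 h post infection; normalized to buffer-only basal and Salinomycin (10uM) controls.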
TbPYK inhibitor = qHTS of Trypanosoma Brucei Inhibitors; TbPYK enzyme, Kinase-Glo Plus ATP luminescence, 45 min; 410,000 tested, 0.12% active; Potency, µM (highest dose often 76.8 µM), usual class: inhibitors; AID 624173, 2012; note: nearly all actives have a fitted effect of over 50% in size
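Quantitative HTS: titrated library compounds versus trypanosomal pyruvate kinase in TEA buffer (pH 7.2) containing KCl, MgCl2, BSA and Tween-20. Reactions were initiated with ADP, 130 uM final. Kinase-Glo Plus luminescence was read after 45 min at RT.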
A number is an active result; [ ] = another dose, or the depositor's remark. Shown are actives, neighbours in structure and some others; about 5% of the full set was active somewhere. Unless noted, calls come from the whole dose curve; as a rule, active = well fitted curve in the direction sought with a large enough effect; inconclusive = small, poorly fitted or top-dose-only effect, or another doubt; inactive = no such curve, though single readings can be large; an effect the other way counts as inactive or inconclusive.

Screening COc1ccc(C)cc1NC(=O)CSc1nc(=O)n(Cc2ccncc2)c2c1CCC2 returned Vaccinia mCherry inactive, VACV Venus inh inactive, HCMV antiviral -103.1 and TbPYK inhibitor inactive.
CCn1c2ccccc2c2cc(NS(=O)(=O)c3ccc(C)cc3)ccc21 was read as LmPK inh inactive, VACV Venus inh inconclusive, HCMV antiviral -60 and TbPYK inhibitor inactive.
For Cc1ccc(C(=O)O/N=C/c2c(N3CCOCC3)n(C)c3ccccc23)cc1 the results were LmPK inh inactive, HCMV antiviral -100.3 and TbPYK inhibitor inactive.
Screening CC(C)NC(=O)CC1Nc2c3ccccc3nc(=S)n2C1=O (stereo unspecified) returned LmPK inh inactive, HCMV antiviral inactive and TbPYK inhibitor inactive.
O=S(=O)(c1ccc(Oc2ccc(S(=O)(=O)N3CCOCC3)cc2)cc1)N1CCOCC1 was read as LmPK inh inactive, VACV Venus inh inactive, HCMV antiviral -66 and TbPYK inhibitor inactive.
For CC(C)(C)OC(=O)N1CCC[C@H]1C(=O)N/N=C/c1cccc2cccnc12 the results were Vaccinia mCherry inactive, LmPK inh inactive, VACV Venus inh inactive, HCMV antiviral inactive and TbPYK inhibitor inactive.
COc1ccc(Nc2nnc(-c3ccc(C)c(S(=O)(=O)N4CCN(C)CC4)c3)c3ccccc23)cc1 was read as Vaccinia mCherry inactive, VACV Venus inh inconclusive, HCMV antiviral -99 and TbPYK inhibitor inactive.
For COc1cc(/C=C2\SC(=S)N(N(C)c3ccccc3)C2=O)ccc1O the results were LmPK inh inactive, HCMV antiviral -101 and TbPYK inhibitor inactive.
`CC1N(C)c2cc(NC(=O)c3ccco3)ccc2C1(C)C` (stereo unspecified) gave Vaccinia mCherry inactive, LmPK inh inactive, VACV Venus inh inactive, HCMV antiviral -70 and TbPYK inhibitor inactive.
Screening N/C(=N\OC(=O)c1ccc(Cl)c(Cl)c1)c1ccccn1 returned LmPK inh inactive, HCMV antiviral inactive and TbPYK inhibitor inactive.
`CCCCN1C(=O)C(CC(=O)NCC2CCCCC2)CC(C(=O)N(C)C)=C1C` (stereo unspecified) gave Vaccinia mCherry inactive, VACV Venus inh inactive, HCMV antiviral -105 and TbPYK inhibitor inactive.
COc1cc(C2Oc3cc(C4Oc5cc(O)cc(O)c5C(=O)C4O)ccc3OC2CO)ccc1O (stereo unspecified) was read as Vaccinia mCherry inactive, LmPK inh inactive, VACV Venus inh inactive, HCMV antiviral -67 and TbPYK inhibitor inactive.
Screening CCc1ccc(NC(=O)c2ccc(F)c(S(=O)(=O)N3CCC4(CC3)OCCO4)c2)cc1 returned Vaccinia mCherry inconclusive, VACV Venus inh inconclusive, HCMV antiviral -90 and TbPYK inhibitor inactive.
CC1=C(C(=O)N(C(C)C)C(C)C)CC(CC(=O)NCCCN(C)C)C(=O)N1Cc1ccc(C(C)(C)C)cc1 (stereo unspecified) was read as Vaccinia mCherry inactive, VACV Venus inh inactive, HCMV antiviral inconclusive and TbPYK inhibitor inactive.
For CCNC(=O)CSc1nnc(-c2ccccc2)n1-c1ccc(OCC)cc1 the results were Vaccinia mCherry inactive, LmPK inh inactive, VACV Venus inh inactive, HCMV antiviral inactive and TbPYK inhibitor inactive.
`CC(=O)Nc1ccc(S(=O)(=O)N2CCN(CC(O)COc3ccc4ccccc4c3)CC2)cc1` (stereo unspecified) gave Vaccinia mCherry inactive, LmPK inh inactive, VACV Venus inh inconclusive, HCMV antiviral -86.7 and TbPYK inhibitor inactive.
Screening CN(C)c1ccc(-c2ccnc3c2CC(C)(C(=O)Nc2cccc(OC(F)(F)F)c2)O3)cc1 (stereo unspecified) returned Vaccinia mCherry inactive, VACV Venus inh inactive, HCMV antiviral inactive and TbPYK inhibitor inactive.
`Cc1cc(C)cc(N2CC(O)=C(c3nc4ccccc4c(=O)[nH]3)C2=N)c1` gave Vaccinia mCherry inactive, LmPK inh inactive, VACV Venus inh inactive, HCMV antiviral inactive and TbPYK inhibitor inactive.
For COc1ccc(-c2c([C@H]3[C@@H]4C=CCC[C@@]4(C)C(=O)N3Cc3ccccc3)ccc3ccccc23)cc1OC the results were Vaccinia mCherry inconclusive, LmPK inh inactive, VACV Venus inh inconclusive, HCMV antiviral -60.3 and TbPYK inhibitor inactive.
`COc1ccc(CNC(=O)CSCc2cnn(-c3ccccc3)c2-n2cccc2)cc1` gave LmPK inh inactive, HCMV antiviral inactive and TbPYK inhibitor inactive.
`Cc1cnc(C(=O)OCC(=O)c2ccc(C)s2)cn1` gave HCMV antiviral inactive and TbPYK inhibitor inactive.
`CC(C)(C)OC(=O)NCCCCCNC(=O)c1[nH]cnc1C(=O)N[C@@H](CCCCNC(=O)OC(C)(C)C)C(=O)OC(C)(C)C` gave Vaccinia mCherry inactive, LmPK inh inactive, VACV Venus inh inconclusive and TbPYK inhibitor inactive.
Screening CCN(C(=O)c1ccc(=O)[nH]c1)c1c(N)n(Cc2ccccc2)c(=O)[nH]c1=O returned HCMV antiviral inactive and TbPYK inhibitor inactive.
Screening O=C(CSc1ccccc1)N1CCN(c2ccccn2)CC1 returned Vaccinia mCherry inactive, LmPK inh inactive, VACV Venus inh inactive, HCMV antiviral inactive and TbPYK inhibitor inactive.
Screening Cc1cnc(NC(=O)c2cccs2)s1 returned Vaccinia mCherry inactive, LmPK inh inactive, VACV Venus inh inactive, HCMV antiviral inactive and TbPYK inhibitor inactive.
O=c1ccc(-c2ccc(S(=O)(=O)Nc3ccc(F)cc3)o2)n[nH]1 was read as LmPK inh inactive, HCMV antiviral inactive and TbPYK inhibitor inactive.
`CCOC(=O)N1CCC(NC(=O)c2cnc3n(c2=O)CCS3)CC1` gave Vaccinia mCherry inactive, LmPK inh inactive, VACV Venus inh inactive, HCMV antiviral -61 and TbPYK inhibitor inactive.
`O=C(c1ccco1)N1N=C(c2cccs2)CC1c1ccccc1O` (stereo unspecified) gave Vaccinia mCherry inactive, LmPK inh inactive, VACV Venus inh inactive, HCMV antiviral -68 and TbPYK inhibitor inactive.
CCOC(=O)c1ccc(N2C(=O)c3[nH]nc(-c4ccc(OC)cc4)c3C2c2ccc(C)cc2)cc1 (stereo unspecified) was read as Vaccinia mCherry inconclusive, VACV Venus inh inconclusive, HCMV antiviral -83 and TbPYK inhibitor inactive.
Screening CCCCNC(=O)C1c2cc(OC)c(OC)cc2C(=O)N(C)C1c1ccc(OC)cc1 (stereo unspecified) returned Vaccinia mCherry inactive, LmPK inh inactive, VACV Venus inh inactive, HCMV antiviral -100 and TbPYK inhibitor inactive.
`CCC(C)c1ccc(C(C)NC(=S)NCc2ccc(F)cc2)cc1` (stereo unspecified) gave Vaccinia mCherry inconclusive, LmPK inh inactive, VACV Venus inh inactive, HCMV antiviral -67 and TbPYK inhibitor inactive.
CC1CCN(S(=O)(=O)c2ccc(NC(=O)C3CC3)cc2)CC1 was read as Vaccinia mCherry inactive, LmPK inh inactive, VACV Venus inh inactive, HCMV antiviral inactive and TbPYK inhibitor inactive.

High-throughput results deposited in PubChem BioAssay by National Center for Advancing Translational Sciences (NCATS).
